In the library only some 11% were active in any assay of this set; here they are far more common.
VACV Venus inh: inhibitors of vaccinia virus (Venus reporter); 0.46% of 330,000 active; Potency, µM (doses to about 36.5 µM), without a hit: top-dose activity change, negative = inhibition, actives largely listed as inhibitors; Vaccinia virus Venus reporter expression, fluorescence; calls by dose curve; tested in A549 cells; also: % is scaled to controls: 0 for no effect and ±100 for the full control effect; nearly all actives have a fitted effect of over 30% in size
HCV inh: blocks hepatitis C virus; Huh7.5.1 HCVcc-Cre infection, luciferase reporter, 44 h; Potency, µM (series often up to 41.8 µM), for the others: at the top dose activity change, negative = inhibition, usual class: inhibitors; 3.4% of 340,000 active; AID 651820; also: % is scaled to controls: 0 for no effect and ±100 for the full control effect
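Infectious HCV cell culture screen: compound-treated cells (1,000/well, pre-plated 4 h) are infected with HCVcc-Cre at roughly 0.5 moi and grown 44 h. Infection is quantified by luciferase signal after 15 min substrate incubation at room temperature.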
Pf growth 96h: P. falciparum growth inhibition at 96 hours. P. falciparum luciferase reporter growth, 96 h. Potency, µM (doses to about 28.7 µM), for the others: at the top dose activity change, negative = inhibition, most hits filed as inhibitors. 6.9% of 320,000 active; also: % is scaled to controls: 0 for no effect and ±100 for the full control effect
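Compounds incubated with erythrocytes infected by luciferase-expressing P. falciparum (2% hematocrit, 0.05% parasitemia final) for 96 hours, 37 C in 5% CO2. Growth inhibition scored as decreased luciferase luminescence.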
NS1 function inh: influenza NS1 inhibition; Potency, µM (doses to about 46.1 µM), without a hit: at the top dose activity, positive = more growth; 0.4% of 270,000 active; AID 2326; calls by dose curve; also: actives are rising curves; nearly all actives have a fitted effect of over 50% in size
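Growth recovery, yeast-based: influenza A NS1 expressed in S. cerevisiae causes slow growth, and suppressors are detected by OD600. The parent strain without NS1 is used as positive control.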
Pf growth 48h: inhibits P. falciparum growth in the first generation, 48 h; P. falciparum luciferase growth in erythrocytes, 48 h; Potency, µM (highest dose often 28.7 µM), inactives show top-dose activity change, negative = inhibition, usual class: inhibitors; 5.9% of 310,000 active; AID 504832; also: % is scaled to controls: 0 for no effect and ±100 for the full control effect
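Here the parasites carry a stable luciferase gene and grow inside erythrocytes in Albumax-based RPMI medium with compound for one erythrocytic cycle. Activity is scored as loss of luminescent signal.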
VACV mCherry inh: inhibitors of vaccinia virus infection (mCherry reporter signal). Vaccinia virus mCherry reporter infection, fluorescence. Potency, µM (series often up to 36.5 µM), for inactives: at the top dose activity change, negative = inhibition, most hits filed as inhibitors. 0.63% of 310,000 active. AID 720579; calls by dose curve; tested in A549 cells; also: % is scaled to controls: 0 for no effect and ±100 for the full control effect; nearly all actives have a fitted effect of over 35% in size
* = called active by the depositor; i = inactive; ? = inconclusive; . = no result shown; [ ] = another dose, or the depositor's remark. Unless noted, calls follow the shape of the dose curve; as a rule, active = well fitted inhibition curve with a large enough effect; inconclusive = small, poorly fitted or top-dose-only effect, or another doubt; inactive = no such curve, though single readings can be large or run the other way. Potency is read from the fitted curve at half-maximal effect.

SMILES	VACV Venus inh	HCV inh	Pf growth 96h	NS1 function inh	Pf growth 48h	VACV mCherry inh
Sc1ccccc1N=Cc1cccs1	-6.2%	.	.	.	.	-18.0%
COc1ccc(C(CNc2ccc(S(=O)(=O)N3CCCC3)cc2[N+](=O)[O-])N2CCCC2)cc1 (stereo not given)	-9.5%	?	10.4µM*	5.1%	?	-15.2%
CSc1cc(-c2ccccc2)n(C)c(=O)c1C#N	-26.3%	10µM*	8.9%	.	2.8%	?
CC(C)CN(CC(C)C)C(=O)CC(=O)NC(=O)c1ccc(Cl)cc1	-3.4%	4.1%	?	-17.8%	56.3%	-7.2%
CC(C)Cc1nc2oc3c(NCC4CCCO4)ncnc3c2c2c1CCC2 (stereo not given)	.	14.1µM*	4.65µM*	-30.6%	?	.
COc1ccc(-c2c(C#Cc3ccsc3)c3cc(-c4ccc(C(N)=O)cc4)ccc3n2C)cc1	-13.1%	7.08µM*	.	.	.	-4.6%
CCc1ccc(NC(=O)Cc2csc(COc3cccc(C)c3)n2)cc1	-12.2%	.	.	.	.	-16.1%
CSc1cccc(CN2CCC(CO)(Cc3cccc(C(F)(F)F)c3)CC2)c1	-26.8%	?	0.3%	-1.8%	?	-17.2%
O=C(O)c1ccc(Br)c(S(=O)(=O)N2CCCC2)c1	-11.7%	.	13.1µM*	18.3%	-38.8%	-10.8%
CCCc1nnc(SCC(=O)N2CCCCC2C)n1CCCOC (stereo not given)	-7.4%	13.6%	28.5%	4.7%	26.2%	-16.7%
O=Cc1c(N2CCN(CCO)CC2)nc2ccccn2c1=O	-13.1%	15.3%	10.4µM*	-1.6%	0.0%	i
C(=N\Nc1nncc2ccccc12)/c1ccccc1	-3.0%	14.1%	0.0%	-8.7%	154.5%	-11.2%
COc1ccnc(Oc2ccc(F)cc2)c1C(=O)N/C=N/OCc1ccc(F)cc1Cl	-15.2%	-23.4%	?	5.5%	?	i
CC1CCCN(CCCOc2ccc([N+](=O)[O-])cc2)C1 (stereo not given)	-1.0%	-13.9%	46.6%	3.7%	0.8%	-13.3%
Cc1ccc(Nc2nc(NCC3CCCO3)nc(N)c2[N+](=O)[O-])cc1 (stereo not given)	-9.6%	?	11.7µM*	-6.1%	-28.4%	-4.5%
COCCN1C=C(C(=O)OC)C(c2ccccc2C(F)(F)F)C(C(=O)OC)=C1	-7.6%	1.0%	?	8.3%	?	-15.7%
CCN1C(=O)[C@@H]2Cc3c([nH]c4ccccc34)C(c3cc(OC)c(OC)c(OC)c3)N2C1=S (stereo not given in full)	.	?	?	2.9%	?	.
O=C(N/C(=C\c1cccnc1)C(=O)N1CCOCC1)c1cccc(Br)c1	.	17.5%	?	8.1%	-15.9%	.
COc1ccc(-c2csc(N(CCCN(C)C)C(=O)c3cc(OC)c(OC)c(OC)c3)n2)cc1	.	-5.7%	?	0.6%	?	.
O=C(NC1CCCC1)C(c1ccc(Cl)cc1)N1CCc2ccccc21 (stereo not given)	-26.6%	9.0%	5.86µM*	-2.1%	.	?
CCN1C(=O)c2ccccc2Sc2ccc(C(=O)NCCCN(CC(C)C)CC(C)C)cc21	6.0%	-20.1%	26.7%	5.1%	10.4µM*	-2.4%
COc1cc(NC(=O)Cc2ccc(S(=O)(=O)N3CCOCC3)s2)c(OC)cc1Cl	-12.5%	6.4%	8.28µM*	.	?	i
NC(=O)c1cccc(-c2ccnc3c2CC(C(=O)Nc2cccc(Oc4ccccc4)c2)O3)c1 (stereo not given)	-11.8%	.	.	.	.	7.7%
Cc1c(NC(=O)C2CCCN(S(=O)(=O)c3cnc[nH]3)C2)c(=O)n(-c2ccccc2)n1C (stereo not given)	0.2%	15.9%	-2.6%	12.0%	.	11.7%
O=C(Nc1ccccc1)C(CCCCN1C(=O)c2ccccc2C1=O)N1C(=O)c2ccccc2C1=O (stereo not given)	-4.8%	17.7%	.	.	.	i
SMILES	VACV Venus inh	HCV inh	Pf growth 96h	NS1 function inh	Pf growth 48h	VACV mCherry inh
CCC(C(=O)OCc1csc(CC(=O)Nc2ccccc2C)n1)c1ccccc1 (stereo not given)	.	-23.8%	?	.	11.7µM*	.
COc1ccc(-c2cccc3c2C2CC3CCN2C(=O)OCc2ccccc2)cc1 (stereo not given)	-10.4%	7.94µM*	.	.	.	i
CCN(CC)S(=O)(=O)c1cccc(-c2nnc(SCCOc3ccc(Cl)cc3)o2)c1	-28.3%	?	10.4µM*	5.2%	-23.9%	-17.8%
CN(C)c1ccc(NC(=O)Oc2ccccc2)cc1	-13.2%	11.1%	0.147µM*	-56.7%	.	-9.1%
COc1ccccc1OCCOCCOc1c(C)cc(C)cc1Br	-14.7%	?	2.94µM*	4.5%	-4.8%	-9.6%
Cc1cccc(-c2cc3c(nn2)-c2ccccc2C3=O)c1	-8.9%	-11.4%	.	-62.7%	1.31µM*	.
O=C(C[n+]1ccccc1)Nc1ccc(Oc2ccccc2)cc1	-19.5%	16.1%	-0.2%	3.3%	6.57µM*	-22.7%
CCCCCCCCN1C(=O)[C@H](CC(=O)NCCc2ccccc2OC)C[C@@]2(C(=O)OCC)CCC=C12	-21.3%	.	.	.	.	i
COc1ccc(NC(=O)Nc2cccnc2)c(OC)c1	-4.5%	-2.4%	-41.9%[1.15 µM]	2.7%	-26.6%[5.75 µM]	i
CCOc1ccc(N2C(=O)/C(=C/c3ccccc3OCC(=O)OC)N(CC(=O)OC)C2=S)cc1	-8.5%	-7.5%	?	12.5%	?	i
O=c1c2ccccc2nnn1Cc1ccccc1	.	6.3%	2.0%	-4.1%	41.5%	.
Cc1cc(C)n2nc(SCC(=O)c3ccccc3)nc2n1	-9.2%	?	34.9%	-3.6%	19.0%	-22.2%
C=CCSc1nc2sc3c(c2c(=O)n1-c1ccc(C)cc1)CCN(C)C3	.	?	1.47µM*	0.4%	3.7µM*	.
O=C(N/N=C/C=C/c1ccc2c(c1)OCO2)c1ccc([N+](=O)[O-])cc1	-2.0%	?	-10.3%	-7.8%	.	-4.9%
CCOC(=O)[C@H]1[C@H]2COc3ccc(Br)cc3[C@H]2N2C(=O)CN(Cc3ccc(C)cc3)C(=O)[C@@]12C	-19.6%	?	.	.	.	i
O=S(=O)(c1ccc(F)cc1)N1CCN(c2nc(-c3cccnc3)nc3ccccc23)CC1	-12.7%	?	10.4µM*	.	9.28µM*	-8.4%
